From PubChem BioAssay AID2405 (Southern Research Specialized Biocontainment Screening …, 2010)
Active and inactive are the calls of the source. No rule for the calls is given here.

Experiment: anti-RSV activity of probe candidates, cell-based (AID 2405)
Settings: RSV cytopathic effect inhibition, HEp-2 cells, stronger effect = higher value; at 100 µM unless noted

Maximum inhibition, inactive:
Cc1ccc2nc3n(c(=O)c2c1)CCC3 2%
COc1cccc(NC(=O)CSc2nc3ccccc3c(=O)n2-c2ccc(F)cc2)c1 48.3%
O=C(CSc1nc2ccccc2c(=O)n1-c1ccc(F)cc1F)Nc1ccc(N2CCOCC2)cc1 1.49%
CCOC(=O)C1(Cc2ccccc2C(F)(F)F)CCN(C2CCN(C(C)=O)CC2)CC1 1.32% [at 6.25 µM]
CC1(O)c2cc(Br)ccc2N=C2CCCN21 (stereo not drawn) 2.76%
O=c1c2c(F)cccc2nc2n1CCC2 2.17% [at 0.39 µM]
O=C(CSc1nc2ccccc2c(=O)n1-c1ccc(F)cc1)Nc1ccc2c(c1)OCCO2 15% [at 50 µM]
Oc1ccccc1C(Nc1nccs1)c1ccc2cccnc2c1O (stereo not drawn) 4.97% [at 12.5 µM]
O=C(CSc1nc2ccccc2c(=O)n1-c1ccccc1)Nc1ccc2c(c1)CCC2 18.8% [at 12.5 µM]
O=c1c2cccc(Cl)c2nc2n1CCC2 1.74% [at 50 µM]
COc1cccc(-n2c(SCC(=O)Nc3ccc4c(c3)CCC4)nc3ccccc3c2=O)c1 8.16%
COc1cccc2c(=O)n(-c3ccccc3)c(SCC(=O)Nc3ccc4c(c3)CCC4)nc12 21.8%
O=C(CSc1nc2ccccc2c(=O)n1-c1ccc(F)c(Cl)c1)Nc1ccc2c(c1)CCC2 6.32%
O=c1c2cc([N+](=O)[O-])ccc2nc2n1CCC2 1.3%
O=C(CSc1nc2ccc(F)cc2c(=O)n1-c1ccccc1)Nc1ccc2c(c1)CCC2 14.7%
Cc1cccc2c1-c1sc(C(=O)NCCCN3CCCC(C)C3)cc1CO2 (stereo not drawn) 1.01% [at 0.78 µM]
O=C(CSc1nc2ccccc2c(=O)n1-c1ccc(F)cc1)Nc1cccc2ccccc12 16.6%
OC1c2c(F)cccc2N=C2CCCCCN21 (stereo not drawn) 1.87% [at 12.5 µM]
O=C(CSc1nc2cccc(I)c2c(=O)n1-c1ccccc1)Nc1ccc2c(c1)CCC2 5.17%
O=C(Nc1nc(-c2ccc(Cl)cc2)cs1)c1ccc(Cl)cc1 2.44%
COc1ccc(-c2csc(N(C(=O)c3ccccc3Cl)C(C)C)n2)cc1 6.99% [at 25 µM]
O=c1c2cc(I)ccc2nc2n1CCC2 5.94%
COc1cccc(C(NC(=O)c2ccccc2)c2ccc3cccnc3c2O)c1 (stereo not drawn) 3.45% [at 12.5 µM]
CC1CCN(CCCNC(=O)c2cc3c(s2)-c2ccccc2OC3)CC1 3.42% [at 50 µM]
OC1c2cc(Br)ccc2N=C2CCCCCN21 (stereo not drawn) 1.05%
Cc1cc(OC(=O)c2c(F)cccc2F)n(Cc2ccccc2)n1 0.49% [at 3.13 µM]
O=C(CSc1nc2ccccc2c(=O)n1-c1ccc(Cl)cc1)Nc1ccc2c(c1)CCC2 11.5% [at 25 µM]
COc1ccc(-c2csc(N(CCCBr)C(=O)c3ccccc3Cl)n2)cc1 3.83% [at 50 µM]
